Measured values reported in PubChem BioAssay (NCATS).
Records with an inconclusive call do not appear. A number with no mark means an inactive call. Calls of active or inactive are those of the source. Calls come from the whole dose curve; as a rule, active = well fitted inhibition curve with a large enough effect; inconclusive = small, poorly fitted or top-dose-only effect; inactive = no such curve, though single readings can be large or run the other way.

Each molecule was assayed on Zika virus NS2B-NS3 protease (linked construct) (assay: Primary screen NINDS Rhodamine qHTS for Zika virus inhibitors (AID 1347160; note: nearly all actives have a fitted effect of over 55% in size)). Settings: purified NS2B-NS3 protease, Rhodamine110 substrate fluorescence; series mostly up to 57.1 µM; activity change, negative = inhibition: at the top concentration.
Procedure, shortened: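 Aprotinin served as in-plate control. Conditions: 25 nM linked NS2B-NS3, pH 8.0 Tris buffer, titrated compounds, 15 min preincubation and 15 min reaction with 1.5 microM Rhod110 substrate at room temperature.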
% is set by controls: 0 for no effect and ±100 for the full control effect.

| Structure (SMILES) | outcome | activity change, negative = inhibition |
| --- | --- | --- |
| CNS(=O)(=O)CC1CCC(N(C)c2ncnc3[nH]ccc23)CC1 (centres undefined) | inactive | – |
| COc1ccc(F)cc1-c1cc(NC(=O)[C@@H]2CCCNC2)ncc1Cl | inactive | – |
| CC1(C=O)CC[C@]2(C(=O)O[C@@H]3O[C@H](CO)[C@@H](O)[C@H](O)[C@H]3O)CC[C@]3(C)C(=CCC4[C@@]5(C)C[C@H](O)[C@H](O[C@@H]6OC[C@@H](O)[C@H](O)[C@H]6O)[C@@](C)(CO)C5CC[C@]43C)C2C1 (some centres undefined) | – | 25.8% [at 15.1 µM] |
| COc1ncc(Nc2ncc([C@@H](C)N3CCN(S(C)(=O)=O)CC3)cc2-c2nc(C)nc(N)n2)cc1F | inactive | – |
| CCNCc1nc2c(N)nc3ccccc3c2n1CC(C)(C)O | – | 29.2% |
| C[C@@H]1C(=O)O[C@H]2C[C@]34[C@H]5C[C@@H](C(C)(C)C)[C@]36[C@@H](OC(=O)[C@H]6O)O[C@]4(C(=O)O5)[C@]21O | – | 11% [at 33.1 µM] |
| Nc1nc(-n2cc(C(=O)O)c(=O)c3cc(F)c(N4CC(O)C4)c(Cl)c32)c(F)cc1F | – | 2.86% [at 33.1 µM] |
| COC(=O)CCSCc1ccc(-c2onc(C)c2NC(=O)OC(C)c2ccccc2Cl)cc1 (centres undefined) | – | 21.7% |
| CC(C)=CCC[C@](C)(O)[C@H]1CC[C@]2(C)[C@@H]1[C@H](O)CC1[C@@]3(C)CC[C@H](O)C(C)(C)[C@@H]3[C@@H](O[C@@H]3O[C@H](CO)[C@@H](O)[C@H](O)[C@H]3O[C@@H]3O[C@H](CO)[C@@H](O)[C@H](O)[C@H]3O)C[C@]12C (some centres undefined) | – | 15.1% [at 15.1 µM] |
| COc1ccc([C@H]2CNC(=O)C2)cc1OC1CCCC1 | – | -17.8% |
| CC1=C(C)C(=O)OC(C(C)C2CCC3C4C5OC5C5(O)CC(OC6OC(CO)C(OC7OC(C)C(O)C(O)C7O)C(O)C6O)CC(O)C5(C)C4CCC23C)C1 (centres undefined) | – | 17.2% [at 15.1 µM] |
| CC(C)=CCC[C@](C)(O)[C@H]1CC[C@]2(C)[C@@H]1[C@H](O)CC1[C@@]3(C)CC[C@H](O)C(C)(C)C3[C@@H](O[C@@H]3O[C@H](CO)[C@@H](O)[C@H](O)[C@H]3O[C@@H]3OC[C@@H](O)[C@H](O)[C@H]3O)C[C@]12C (some centres undefined) | – | -16.3% [at 15.1 µM] |
| CCOc1ccc2nc(SCCN3CCOCC3)[nH]c2c1 | – | -1.82% |
| Cc1nc2sc(C(=O)NCc3ccncc3)c(N)c2c(C)c1Cl | – | -7.41% |
| O=C1NC(Cc2c[nH]c3ccccc23)C(=O)NC1Cc1cnc[nH]1 (centres undefined) | – | 18.2% [at 33.1 µM] |
| O=C(/C=C/c1cccc(S(=O)(=O)Nc2ccccc2)c1)NO | – | 6.81% [at 33.1 µM] |
| O=C(CN1C(=O)C2(CCCC2)NCC1c1cc(F)cc(F)c1)Nc1ccc2c(c1)CC1(C2)C(=O)Nc2ncccc21 (centres undefined) | inactive | – |
| Cc1ccc(F)cc1C(=O)Nc1ccc(C(=O)N2Cc3cccn3Cc3ccccc32)c(Cl)c1 | – | -4.1% |
| CC[C@H](C)[C@H](NC(=O)[C@H]([C@@H](C)CC)N(C)C(C)=O)C(=O)N[C@H](C(=O)N[C@@H](CC(C)C)C(=O)[C@@]1(C)CO1)[C@@H](C)O | – | -8.87% |
